# About 2,000 (36%) of roughly 5,500 compounds were called active. Inconclusive results (about 18%) are left out. The list shows a part of the results. Values without a mark were called inactive. No stated cut-off is given here; in the data, active means normalized growth mostly below about 0.91 (no sharp cut-off); inconclusive means no clear call, values can overlap the other calls; inactive means mostly above about 0.92.
# Test: chemical genetic growth profiling, strain panel (AID 1159580);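 further: tested at 20 µM; growth read once vehicle control cultures reached saturation at 30 °C; 1 = growth at the plate median or of vehicle wells; lower values mean less growth of the strain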
# Conditions: S. cerevisiae deletion strains, growth OD
structure (smiles),measurement,setting,value
N#Cc1nccnc1Sc1ccc(Cl)cc1,normalized growth,"locus YAL013W, strain DEP1, hits give low values",0.946
same,normalized growth,"locus YBR229C, strain ROT2, hits give low values",0.936
same,normalized growth,"locus YDL101C, strain DUN1, hits give low values",0.948
same,normalized growth,"locus YDR150W, strain NUM1, hits give low values",1.03
same,normalized growth,"locus YEL061C, strain CIN8, hits give low values",0.914
same,normalized growth,"locus YGR078C, strain PAC10, hits give low values",0.962
same,normalized growth,"locus YHR030C, strain SLT2, hits give low values",0.537 (active)
same,normalized growth,"locus YHR087W, strain rtc3, hits give low values",0.978
same,normalized growth,"locus YJL187C, strain SWE1, hits give low values",0.949
same,normalized growth,"locus YJR043C, strain POL32, hits give low values",0.993
same,normalized growth,"locus YJR075W, strain HOC1, hits give low values",0.986
same,normalized growth,"locus YKL190W, strain CNB1, hits give low values",0.932
same,normalized growth,"locus YLR039C, strain RIC1, hits give low values",0.698 (active)
same,normalized growth,"locus YLR058C, strain SHM2 (second series), hits give low values",0.929 (active)
same,normalized growth,"locus YLR085C, strain ARP6, hits give low values",0.686 (active)
same,normalized growth,"locus YLR262C, strain YPT6, hits give low values",0.729 (active)
same,normalized growth,"locus YML094W, strain GIM5, hits give low values",0.905
same,normalized growth,"locus YMR219W, strain ESC1, hits give low values",0.93 (active)
same,normalized growth,"locus YMR263W, strain SAP30, hits give low values",0.963
same,normalized growth,"locus YNL128W, strain TEP1, hits give low values",0.945
same,normalized growth,"locus YNL153C, strain GIM3, hits give low values",0.988
same,normalized growth,"locus YNL298W, strain CLA4 (second series), hits give low values",0.868
same,normalized growth,"locus YNL322C, strain KRE1, hits give low values",0.925 (active)
same,normalized growth,"locus YNR030W, strain Alg12, hits give low values",0.927
same,normalized growth,"locus YPL055C, strain LGE1, hits give low values",1.01
same,normalized growth,"locus YPL241C, strain CIN2, hits give low values",0.941
same,normalized growth,"locus YPR135W, strain CTF4, hits give low values",0.556 (active)

# — PubChem BioAssay AID1159580 (chemical genetic matrix, 2015)
